Laboratory results published in paper PMC7862700, “An all-to-all approach to the identification of sequence-specific readers for epigenetic DNA modifications on cytosine”.

Experiments:
Experiment in all cases: DAPPL (digital affinity profiling via proximity ligation, sequencing); 10 mM Tris-HCl pH 7.5, 50 mM NaCl, 1 mM DTT, 4% glycerol, room temperature, 30 min; GST-TFs on glutathione beads, 16-mer random dsDNA library, 0.1% formaldehyde crosslink after washing; high values mean tight binding
FLI1 = target: T1, FLI1 (Homo sapiens, UniProt Q01543 1-452); settings: protein: recombinant; tags: N-terminal GST; dsDNA, one strand shown
T1 sequence: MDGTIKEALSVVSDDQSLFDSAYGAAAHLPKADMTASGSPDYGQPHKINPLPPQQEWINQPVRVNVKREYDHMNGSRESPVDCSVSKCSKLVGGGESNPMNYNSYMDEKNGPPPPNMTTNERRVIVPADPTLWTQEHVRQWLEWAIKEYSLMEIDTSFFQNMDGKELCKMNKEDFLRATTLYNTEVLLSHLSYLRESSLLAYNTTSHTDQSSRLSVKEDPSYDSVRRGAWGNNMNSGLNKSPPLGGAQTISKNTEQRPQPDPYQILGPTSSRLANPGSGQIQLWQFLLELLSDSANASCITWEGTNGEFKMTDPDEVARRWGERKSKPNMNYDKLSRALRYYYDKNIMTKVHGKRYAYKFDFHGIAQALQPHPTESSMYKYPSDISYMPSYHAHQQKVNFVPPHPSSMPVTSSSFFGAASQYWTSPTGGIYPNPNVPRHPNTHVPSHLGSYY
Outline: (§1)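 A tag-only sample was pooled with DNA-barcoded human transcription factors that had been expressed in yeast as GST fusions and captured on glutathione beads. The pools were incubated for 30 min at room temperature with 200 nmole of a random double-stranded 16-mer DNA library in Tris/NaCl/DTT/glycerol buffer, then washed, crosslinked with 0.1% formaldehyde, proximity-ligated (BsaI/T4 ligase, 1 h, 37 °C), PCR-amplified and sequenced on an Illumina NextSeq500. Binding signal is each hexamer's read frequency for a factor divided by its frequency for the tag-only sample.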

ELK1 = target: T2, ELK1 (Homo sapiens, UniProt P19419 1-428); settings: protein: recombinant; tags: N-terminal GST; dsDNA, one strand shown
T2 sequence: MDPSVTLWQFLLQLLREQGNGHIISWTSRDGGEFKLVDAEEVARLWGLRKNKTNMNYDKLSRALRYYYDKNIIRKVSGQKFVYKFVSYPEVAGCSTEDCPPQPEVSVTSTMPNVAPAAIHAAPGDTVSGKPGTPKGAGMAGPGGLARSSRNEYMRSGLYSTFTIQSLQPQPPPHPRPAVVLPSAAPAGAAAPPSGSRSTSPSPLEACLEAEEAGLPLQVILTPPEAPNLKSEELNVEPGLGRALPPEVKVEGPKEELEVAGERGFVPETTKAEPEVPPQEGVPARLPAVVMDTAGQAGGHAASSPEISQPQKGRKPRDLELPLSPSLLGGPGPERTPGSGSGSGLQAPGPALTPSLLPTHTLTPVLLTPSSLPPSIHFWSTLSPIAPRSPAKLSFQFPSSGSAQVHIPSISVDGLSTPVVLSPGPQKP
Outline: as §1

GABPA = target: T3, GABPA (Homo sapiens, UniProt Q06546 1-454); settings: protein: recombinant; tags: N-terminal GST; dsDNA, one strand shown
T3 sequence: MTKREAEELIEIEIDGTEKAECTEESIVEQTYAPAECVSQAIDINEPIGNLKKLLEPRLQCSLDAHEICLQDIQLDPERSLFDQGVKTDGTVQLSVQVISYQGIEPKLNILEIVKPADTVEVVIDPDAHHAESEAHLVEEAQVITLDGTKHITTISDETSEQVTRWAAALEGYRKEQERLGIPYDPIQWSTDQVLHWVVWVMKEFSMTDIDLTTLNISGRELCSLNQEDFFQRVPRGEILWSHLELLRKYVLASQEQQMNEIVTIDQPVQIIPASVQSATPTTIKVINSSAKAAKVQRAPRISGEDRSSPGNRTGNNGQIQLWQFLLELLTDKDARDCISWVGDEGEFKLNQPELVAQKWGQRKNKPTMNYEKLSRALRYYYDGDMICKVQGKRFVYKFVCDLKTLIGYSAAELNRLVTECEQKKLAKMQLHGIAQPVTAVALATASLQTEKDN
Outline: as §1

ERG = target: T4, ERG (Homo sapiens, UniProt P11308 1-479); settings: protein: recombinant; tags: N-terminal GST; dsDNA, one strand shown
T4 sequence: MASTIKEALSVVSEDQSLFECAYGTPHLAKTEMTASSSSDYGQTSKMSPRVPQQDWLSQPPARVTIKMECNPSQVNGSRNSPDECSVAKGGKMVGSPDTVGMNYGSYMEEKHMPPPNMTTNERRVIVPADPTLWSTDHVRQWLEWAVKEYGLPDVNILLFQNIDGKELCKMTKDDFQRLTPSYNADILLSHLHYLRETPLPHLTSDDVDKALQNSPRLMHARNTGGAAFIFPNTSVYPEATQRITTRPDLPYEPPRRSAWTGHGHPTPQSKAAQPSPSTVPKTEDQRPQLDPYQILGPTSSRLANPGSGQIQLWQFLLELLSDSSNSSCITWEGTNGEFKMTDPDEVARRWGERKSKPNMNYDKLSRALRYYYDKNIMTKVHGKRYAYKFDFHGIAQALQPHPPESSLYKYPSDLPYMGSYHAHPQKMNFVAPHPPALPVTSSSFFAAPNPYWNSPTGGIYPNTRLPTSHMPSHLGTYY
Outline: as §1

ELF1 = ELF1 (Homo sapiens, UniProt P32519 1-619); settings: protein: recombinant; tags: N-terminal GST; dsDNA, one strand shown
Sequence of ELF1 (P32519 whole entry): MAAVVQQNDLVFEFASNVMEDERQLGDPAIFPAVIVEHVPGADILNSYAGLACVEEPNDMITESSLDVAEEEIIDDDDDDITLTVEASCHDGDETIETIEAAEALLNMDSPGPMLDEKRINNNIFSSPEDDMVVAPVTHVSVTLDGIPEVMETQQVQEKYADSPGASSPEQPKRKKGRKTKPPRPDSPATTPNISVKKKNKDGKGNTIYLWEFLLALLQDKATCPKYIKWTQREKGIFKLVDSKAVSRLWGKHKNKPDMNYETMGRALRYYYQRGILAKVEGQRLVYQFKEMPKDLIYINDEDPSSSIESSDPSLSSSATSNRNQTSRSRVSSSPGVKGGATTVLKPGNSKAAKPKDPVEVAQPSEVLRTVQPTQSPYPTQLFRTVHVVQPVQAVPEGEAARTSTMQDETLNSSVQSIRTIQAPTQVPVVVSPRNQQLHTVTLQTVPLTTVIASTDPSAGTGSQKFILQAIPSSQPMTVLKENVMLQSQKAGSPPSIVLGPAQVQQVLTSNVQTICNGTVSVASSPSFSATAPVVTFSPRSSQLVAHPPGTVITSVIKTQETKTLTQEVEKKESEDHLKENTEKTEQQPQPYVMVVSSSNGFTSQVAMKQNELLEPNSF
Outline: as §1

EHF = target: T5, EHF (Homo sapiens, UniProt Q9NZC4 1-300); settings: protein: recombinant; tags: N-terminal GST; dsDNA, one strand shown
T5 sequence: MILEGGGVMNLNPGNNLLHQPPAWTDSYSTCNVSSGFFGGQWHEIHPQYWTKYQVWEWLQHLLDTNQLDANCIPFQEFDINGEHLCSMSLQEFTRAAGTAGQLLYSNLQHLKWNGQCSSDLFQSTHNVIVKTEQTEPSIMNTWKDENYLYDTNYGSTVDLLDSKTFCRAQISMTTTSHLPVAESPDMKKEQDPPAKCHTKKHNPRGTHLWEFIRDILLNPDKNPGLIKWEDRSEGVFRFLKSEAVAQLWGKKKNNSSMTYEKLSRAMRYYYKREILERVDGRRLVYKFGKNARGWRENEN
Outline: as §1

SPI1 = SPI1 (Homo sapiens, UniProt P17947 1-270); settings: protein: recombinant; tags: N-terminal GST; dsDNA, one strand shown
Outline: as §1

SPIB = SPIB (Homo sapiens, UniProt Q01892 1-262); settings: protein: recombinant; tags: N-terminal GST; dsDNA, one strand shown
Sequence of SPIB (Q01892 whole entry): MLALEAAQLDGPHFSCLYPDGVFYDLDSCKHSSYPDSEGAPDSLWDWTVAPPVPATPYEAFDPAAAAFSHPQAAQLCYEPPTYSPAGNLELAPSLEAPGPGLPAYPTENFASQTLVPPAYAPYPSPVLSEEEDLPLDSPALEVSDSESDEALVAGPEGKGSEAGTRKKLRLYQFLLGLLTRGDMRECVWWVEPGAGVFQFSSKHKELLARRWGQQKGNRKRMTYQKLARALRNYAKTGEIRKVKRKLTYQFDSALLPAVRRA
Outline: as §1

ELK3 = target: T6, ELK3 (Homo sapiens, UniProt P41970 1-407); settings: protein: recombinant; tags: N-terminal GST; dsDNA, one strand shown
T6 sequence: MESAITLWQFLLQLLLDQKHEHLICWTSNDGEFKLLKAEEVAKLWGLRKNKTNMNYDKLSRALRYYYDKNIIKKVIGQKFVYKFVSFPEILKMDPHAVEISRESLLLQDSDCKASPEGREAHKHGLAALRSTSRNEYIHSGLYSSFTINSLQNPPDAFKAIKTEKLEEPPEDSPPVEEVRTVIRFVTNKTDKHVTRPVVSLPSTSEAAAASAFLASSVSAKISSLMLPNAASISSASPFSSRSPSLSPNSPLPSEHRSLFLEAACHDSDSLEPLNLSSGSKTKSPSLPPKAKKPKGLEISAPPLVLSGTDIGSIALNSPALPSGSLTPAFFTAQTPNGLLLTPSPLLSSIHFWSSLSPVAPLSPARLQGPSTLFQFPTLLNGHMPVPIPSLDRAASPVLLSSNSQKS
Outline: as §1

FEV = target: T7, FEV (Homo sapiens, UniProt Q99581 1-238); settings: protein: recombinant; tags: N-terminal GST; dsDNA, one strand shown
T7 sequence: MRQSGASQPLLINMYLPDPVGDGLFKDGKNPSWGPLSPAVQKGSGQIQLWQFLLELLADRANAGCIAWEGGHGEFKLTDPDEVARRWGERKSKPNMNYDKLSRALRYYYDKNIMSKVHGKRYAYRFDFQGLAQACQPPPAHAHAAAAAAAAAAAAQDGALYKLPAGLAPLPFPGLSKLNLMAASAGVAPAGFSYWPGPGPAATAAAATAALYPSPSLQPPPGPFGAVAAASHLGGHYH
Outline: as §1

ETV5 = ETV5 (Homo sapiens, UniProt P41161 1-510); settings: protein: recombinant; tags: N-terminal GST; dsDNA, one strand shown
Sequence of ETV5 (P41161 whole entry): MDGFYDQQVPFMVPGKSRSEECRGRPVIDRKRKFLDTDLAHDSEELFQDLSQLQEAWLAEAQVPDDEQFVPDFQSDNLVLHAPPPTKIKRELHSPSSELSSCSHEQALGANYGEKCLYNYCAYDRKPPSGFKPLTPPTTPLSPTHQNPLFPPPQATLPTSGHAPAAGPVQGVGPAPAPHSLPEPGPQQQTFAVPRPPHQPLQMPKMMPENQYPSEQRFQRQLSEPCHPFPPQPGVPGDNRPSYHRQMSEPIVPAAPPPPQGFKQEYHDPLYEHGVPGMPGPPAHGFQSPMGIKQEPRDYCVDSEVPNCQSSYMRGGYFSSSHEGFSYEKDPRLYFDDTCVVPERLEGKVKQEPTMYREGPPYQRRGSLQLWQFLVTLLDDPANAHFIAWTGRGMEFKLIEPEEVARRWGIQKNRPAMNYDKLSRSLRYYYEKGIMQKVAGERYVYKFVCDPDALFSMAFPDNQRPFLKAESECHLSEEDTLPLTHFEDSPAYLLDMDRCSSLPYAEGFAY
Outline: as §1

HSF1 = HSF1 (Homo sapiens, UniProt Q00613 1-529); settings: protein: recombinant; tags: N-terminal GST; chain copies: 3; dsDNA, one strand shown
Sequence of HSF1 (Q00613 whole entry): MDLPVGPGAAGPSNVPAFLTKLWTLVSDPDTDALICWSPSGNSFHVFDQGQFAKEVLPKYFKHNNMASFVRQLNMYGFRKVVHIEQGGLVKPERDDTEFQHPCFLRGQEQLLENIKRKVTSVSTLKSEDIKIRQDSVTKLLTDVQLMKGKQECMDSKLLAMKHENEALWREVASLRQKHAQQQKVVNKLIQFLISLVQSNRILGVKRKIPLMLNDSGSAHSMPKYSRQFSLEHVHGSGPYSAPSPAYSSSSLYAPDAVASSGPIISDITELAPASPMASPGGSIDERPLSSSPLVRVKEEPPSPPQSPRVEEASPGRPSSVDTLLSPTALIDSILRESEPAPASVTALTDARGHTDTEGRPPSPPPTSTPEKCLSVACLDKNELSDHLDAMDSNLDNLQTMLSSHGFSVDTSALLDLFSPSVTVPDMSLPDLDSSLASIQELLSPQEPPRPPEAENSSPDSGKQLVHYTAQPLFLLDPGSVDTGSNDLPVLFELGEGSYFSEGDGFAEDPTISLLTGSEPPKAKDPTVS
Outline: as §1

SPIC = target: T8, SPIC (Homo sapiens, UniProt Q8N5J4 1-248); settings: protein: recombinant; tags: N-terminal GST; dsDNA, one strand shown
T8 sequence: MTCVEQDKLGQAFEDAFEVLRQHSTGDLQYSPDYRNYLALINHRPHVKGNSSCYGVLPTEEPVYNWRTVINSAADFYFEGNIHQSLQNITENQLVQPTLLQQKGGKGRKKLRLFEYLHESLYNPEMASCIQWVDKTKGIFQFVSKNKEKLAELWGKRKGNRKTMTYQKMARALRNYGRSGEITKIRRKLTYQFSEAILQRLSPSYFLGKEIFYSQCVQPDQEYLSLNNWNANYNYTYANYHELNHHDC
Outline: as §1

ELF4 = ELF4 (Homo sapiens, UniProt Q99607 1-663); settings: protein: recombinant; tags: N-terminal GST; dsDNA, one strand shown
Sequence of ELF4 (Q99607 whole entry): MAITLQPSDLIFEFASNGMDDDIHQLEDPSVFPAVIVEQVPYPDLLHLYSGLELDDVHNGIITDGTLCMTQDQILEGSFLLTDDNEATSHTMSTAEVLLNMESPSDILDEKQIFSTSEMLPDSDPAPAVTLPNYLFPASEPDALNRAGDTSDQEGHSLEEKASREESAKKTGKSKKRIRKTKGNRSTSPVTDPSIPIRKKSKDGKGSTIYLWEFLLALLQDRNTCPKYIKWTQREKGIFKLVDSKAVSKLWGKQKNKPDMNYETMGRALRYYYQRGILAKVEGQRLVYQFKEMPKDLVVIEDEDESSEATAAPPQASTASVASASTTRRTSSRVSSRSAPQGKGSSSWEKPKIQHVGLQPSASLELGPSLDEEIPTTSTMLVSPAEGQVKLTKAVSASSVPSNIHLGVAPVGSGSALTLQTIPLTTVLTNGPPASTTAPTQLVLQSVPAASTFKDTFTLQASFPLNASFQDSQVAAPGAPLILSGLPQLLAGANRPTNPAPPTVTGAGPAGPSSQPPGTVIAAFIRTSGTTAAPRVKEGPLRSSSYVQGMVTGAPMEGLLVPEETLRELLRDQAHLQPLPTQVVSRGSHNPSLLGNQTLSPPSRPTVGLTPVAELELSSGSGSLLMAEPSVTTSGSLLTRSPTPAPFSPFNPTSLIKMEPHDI
Outline: as §1

ELK4 = target: T9, ELK4 (Homo sapiens, UniProt P28324-2 1-405); settings: protein: recombinant; tags: N-terminal GST; dsDNA, one strand shown
T9 sequence: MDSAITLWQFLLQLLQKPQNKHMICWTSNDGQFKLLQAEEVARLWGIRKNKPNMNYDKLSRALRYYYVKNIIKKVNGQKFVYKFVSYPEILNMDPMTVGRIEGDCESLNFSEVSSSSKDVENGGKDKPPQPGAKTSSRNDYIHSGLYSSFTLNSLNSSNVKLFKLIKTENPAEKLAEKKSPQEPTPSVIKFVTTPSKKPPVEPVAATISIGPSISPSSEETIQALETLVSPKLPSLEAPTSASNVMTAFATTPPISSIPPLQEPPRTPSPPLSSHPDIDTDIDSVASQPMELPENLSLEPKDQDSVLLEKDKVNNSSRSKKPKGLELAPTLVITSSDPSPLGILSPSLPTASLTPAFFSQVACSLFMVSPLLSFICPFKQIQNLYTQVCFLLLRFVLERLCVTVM
Outline: as §1

ETV2 = target: T10, ETV2 (Homo sapiens, UniProt O00321 1-342); settings: protein: recombinant; tags: N-terminal GST; dsDNA, one strand shown
T10 sequence: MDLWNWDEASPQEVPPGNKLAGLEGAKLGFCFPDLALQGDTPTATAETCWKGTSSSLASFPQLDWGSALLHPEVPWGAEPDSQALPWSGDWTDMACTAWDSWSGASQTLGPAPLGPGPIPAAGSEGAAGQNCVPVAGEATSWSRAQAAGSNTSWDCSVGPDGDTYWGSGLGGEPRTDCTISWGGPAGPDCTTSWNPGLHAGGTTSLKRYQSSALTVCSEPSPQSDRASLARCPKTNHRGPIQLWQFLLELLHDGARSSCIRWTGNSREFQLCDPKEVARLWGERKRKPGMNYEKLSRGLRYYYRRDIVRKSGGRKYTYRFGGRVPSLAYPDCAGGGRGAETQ
Outline: as §1

ELF3 = target: T11, ELF3 (Homo sapiens, UniProt P78545 1-371); settings: protein: recombinant; tags: N-terminal GST; dsDNA, one strand shown
T11 sequence: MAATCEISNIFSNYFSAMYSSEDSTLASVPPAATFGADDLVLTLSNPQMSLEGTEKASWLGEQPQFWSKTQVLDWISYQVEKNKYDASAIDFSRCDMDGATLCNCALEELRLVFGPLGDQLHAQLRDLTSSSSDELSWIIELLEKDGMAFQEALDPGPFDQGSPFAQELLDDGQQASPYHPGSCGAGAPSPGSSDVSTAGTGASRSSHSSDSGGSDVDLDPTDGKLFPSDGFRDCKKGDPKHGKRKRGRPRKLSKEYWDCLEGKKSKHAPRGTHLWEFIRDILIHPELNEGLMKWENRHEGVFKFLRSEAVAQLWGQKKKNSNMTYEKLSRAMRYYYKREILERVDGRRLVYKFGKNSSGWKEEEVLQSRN
Outline: as §1

CRX = CRX (Homo sapiens, UniProt O43186 1-299); settings: protein: recombinant; tags: N-terminal GST; dsDNA, one strand shown
Sequence of CRX (O43186 whole entry): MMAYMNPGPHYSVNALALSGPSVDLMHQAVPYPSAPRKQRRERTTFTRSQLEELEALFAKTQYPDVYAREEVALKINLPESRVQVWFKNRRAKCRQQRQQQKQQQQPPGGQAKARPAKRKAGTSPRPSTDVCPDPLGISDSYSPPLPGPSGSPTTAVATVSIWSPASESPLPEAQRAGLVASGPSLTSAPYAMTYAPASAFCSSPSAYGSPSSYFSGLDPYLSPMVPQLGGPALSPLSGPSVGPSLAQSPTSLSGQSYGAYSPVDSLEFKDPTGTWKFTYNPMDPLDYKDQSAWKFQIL
Outline: as §1

ETV1 = ETV1 (Homo sapiens, UniProt P50549 1-477); settings: protein: recombinant; tags: N-terminal GST; dsDNA, one strand shown
Sequence of ETV1 (P50549 whole entry): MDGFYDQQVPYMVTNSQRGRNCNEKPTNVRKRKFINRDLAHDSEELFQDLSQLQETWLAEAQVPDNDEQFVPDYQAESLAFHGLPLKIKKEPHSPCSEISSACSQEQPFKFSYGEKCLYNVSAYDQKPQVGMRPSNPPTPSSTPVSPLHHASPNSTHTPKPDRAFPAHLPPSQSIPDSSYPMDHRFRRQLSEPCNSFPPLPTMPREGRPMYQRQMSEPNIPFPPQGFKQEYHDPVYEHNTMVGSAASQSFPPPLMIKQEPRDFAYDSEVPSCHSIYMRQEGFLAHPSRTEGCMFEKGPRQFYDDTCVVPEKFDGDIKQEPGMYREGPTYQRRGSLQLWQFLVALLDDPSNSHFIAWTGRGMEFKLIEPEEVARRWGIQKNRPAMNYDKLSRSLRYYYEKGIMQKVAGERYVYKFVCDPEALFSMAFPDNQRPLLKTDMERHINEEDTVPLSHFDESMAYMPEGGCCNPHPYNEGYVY
Outline: as §1

TATACA
binding signal (FLI1): 1.32 fold enrichment (6-mer frequency, TF over GST control) | binding signal (ELK1): 1.29 fold enrichment (6-mer frequency, TF over GST control) | binding signal (GABPA): 1.42 fold enrichment (6-mer frequency, TF over GST control) | binding signal (ERG): 1.39 fold enrichment (6-mer frequency, TF over GST control) | binding signal (ELF1): 1.27 fold enrichment (6-mer frequency, TF over GST control) | binding signal (EHF): 1.35 fold enrichment (6-mer frequency, TF over GST control) | binding signal (SPI1): 1.32 fold enrichment (6-mer frequency, TF over GST control) | binding signal (SPIB): 1.22 fold enrichment (6-mer frequency, TF over GST control) | binding signal (ELK3): 1.47 fold enrichment (6-mer frequency, TF over GST control) | binding signal (FEV): 1.29 fold enrichment (6-mer frequency, TF over GST control) | binding signal (ETV5): 1.35 fold enrichment (6-mer frequency, TF over GST control) | binding signal (HSF1): 1.27 fold enrichment (6-mer frequency, TF over GST control) | binding signal (SPIC): 1.28 fold enrichment (6-mer frequency, TF over GST control) | binding signal (ELF4): 1.37 fold enrichment (6-mer frequency, TF over GST control) | binding signal (ELK4): 1.28 fold enrichment (6-mer frequency, TF over GST control) | binding signal (ETV2): 1.28 fold enrichment (6-mer frequency, TF over GST control) | binding signal (ELF3): 1.43 fold enrichment (6-mer frequency, TF over GST control) | binding signal (CRX): 1.36 fold enrichment (6-mer frequency, TF over GST control) | binding signal (ETV1): 1.43 fold enrichment (6-mer frequency, TF over GST control)
